Experiment [1] addresses Luciferin 4-monooxygenase (Photinus pyralis) (UniProt P08659). Briefly: qHTS assay to identify small molecule inhibitors of firefly luciferase (AID 1224835). Further: nearly all actives have a fitted effect of over 25% in size. Further: potency means the concentration at half of the fitted maximal effect. A digest of the protocol:
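Quantitative HTS format; KM concentrations of both substrates. Purified P. pyralis FLuc activity quantified from luminescence images.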
Background: Quantitative high-throughput screening tests each substance at several concentrations.

Experiment [2] is described as follows: qHTS assay to identify small molecule agonists of the constitutive androstane receptor (CAR) signaling pathway - cell viability counter screen (AID 1224836). Further: nearly all actives have a fitted effect of over 45% in size. A digest of the protocol: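 Fluorescence from CellTiter-Fluor indicates live cells after 23 h exposure. The human hepatoma line expresses hCAR and a CYP2B6-2.2kb reporter. Incubation medium contains 0.75 uM PK11195 (final).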

Experiment [3] is described as follows: qHTS assay to identify small molecule antagonists of the constitutive androstane receptor (CAR) signaling pathway - cell viability counter screen (AID 1224837). Further: nearly all actives have a fitted effect of over 45% in size. A digest of the protocol:
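Cytotoxicity counter-screen: CellTiter-Fluor fluorescence after 23 h compound exposure (15-point qHTS) in double-stable HepG2-CYP2B6-hCAR cells, with 50 nM CITCO added.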

Experiment [4] can be described thus: qHTS assay to identify small molecule antagonists of the estrogen related receptor signaling pathway with the pleiotropic PPARgamma coactivator (PGC) from Tox21 10K library - cell viability counter screen (AID 1224840; active means well fitted cell-killing curve with a large enough effect in the repeat runs, not every such curve was filed as active; further: nearly all actives have a fitted effect of over 40% in size). A digest of the protocol:
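Counter-screen for cytotoxicity: after 17.5 h compound exposure at 37 C, CellTiter-Fluor reagent added to PGC/ERR cells for 30 min and fluorescence read. Cells were seeded at 2,000 per well 6 h before dosing.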

In experiment [5] the target is Thyrotropin receptor (Homo sapiens) (UniProt P16473). In words: qHTS assay to identify small molecule agonists of the thyroid stimulating hormone receptor (TSHR) signaling pathway (AID 1224843; calls by dose curve; further: nearly all actives have a fitted effect of over 45% in size). A digest of the protocol:
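Compounds are titrated over 15 concentrations, in triplicate, onto TSHR-HEK293 cells seeded at 800/well. Plates sit 30 min at room temperature before cAMP-d2 and anti-cAMP cryptate are added; signal is read after a further hour.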

Experiment [6] is described as follows: qHTS assay to identify small molecule agonists of the hypoxia (HIF-1) signaling pathway - cell viability counter screen (AID 1224844; calls by dose curve; further: nearly all actives have a fitted effect of over 50% in size). A digest of the protocol:
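Cytotoxicity measured by CellTiter-Glo ATP luminescence in the wells also read for beta-lactamase signal. Cells were HRE-bla ME-180 (2,000/well, 0.5% dialyzed FBS), exposed to compounds for 17 h at 37C.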

Experiment [7] is described as follows: qHTS assay to identify small molecule agonists of the hypoxia (HIF-1) signaling pathway (AID 1224846; active means well fitted activation curve with a large enough effect in the signal ratio in the repeat runs, not every such curve was filed as active; the % refers to the signal ratio). A digest of the protocol:
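Compounds added to ME-180 cells carrying hypoxia-response-element beta-lactamase reporter (0.5% dialyzed FBS, 5 h preplating), 17 h at 37C; agonist activity detected by CCF4-AM B/G FRET read-out.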

A short description of experiment [8]: qHTS RealTime-Glo MT Cell Viability Assay in HepG2 cells - 24 hour (AID 1224867). Further: nearly all actives have a fitted effect of over 50% in size. A digest of the protocol:
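Compound treatment began 5 h after plating HepG2 cells (600/well) with NanoLuc luciferase and prosubstrate. Plates stayed at 37 C for 40 h; luminescence was captured at six time points, 0 h through 40 h.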

Experiment [9] can be described thus: qHTS RealTime-Glo MT Cell Viability Assay in HEK293 cells - 32 hour (AID 1224868). Further: top concentration of the series differs between compounds; nearly all actives have a fitted effect of over 50% in size. A digest of the protocol:
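Quantitative high-throughput screen of the Tox21 10K library in HEK293: cells and RealTime-Glo reagents plated together, compound added at 5 h, luminescence monitored through 40 h at 37 C.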

The nature of experiment [10]: A CellTox Green Cytotoxicity Assay to monitor cytotoxicity in HEK293 cells - 0 hour (AID 1224869). Further: nearly all actives have a fitted effect of over 50% in size. A digest of the protocol: (§1)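 Fluorescence from a DNA-binding dye excluded by viable cells was measured repeatedly in the same HEK293 wells (600 cells/well) during continuous compound exposure at 37 C. Each assay gives one read point: 0, 8, 16, 24, 32 or 40 h.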
Experiment [11] in a line: qHTS RealTime-Glo MT Cell Viability Assay in HepG2 cells - 40 hour (AID 1224870). Further: nearly all actives have a fitted effect of over 50% in size. A digest of the protocol:
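HepG2 cells mixed with RealTime-Glo MT reagents (NanoLuc plus cell-permeant prosubstrate) were seeded at 600 cells/well, incubated 5 h at 37 C/5% CO2, then pinned with compounds in DMSO; nonlytic luminescence tracked viability during 40 h treatment.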

Experiment [12] is described as follows: A CellTox Green Cytotoxicity Assay to monitor cytotoxicity in HEK293 cells - 40 hour (AID 1224871). Further: nearly all actives have a fitted effect of over 45% in size. Further: potency means the concentration at half of the fitted maximal effect. A digest of the protocol: as §1
The target in experiment [13] is Nuclear receptor subfamily 1 group I member 3 (Homo sapiens) (UniProt Q14994). In words: qHTS assay to identify small molecule antagonists of the constitutive androstane receptor (CAR) signaling pathway (AID 1224838).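 Further: HepG2 cells stably expressing hCAR with CYP2B6 luciferase reporter stimulated by CITCO; nearly all actives have a fitted effect of over 40% in size.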 A digest of the protocol: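 Antagonism measured as luciferase signal (ONE-Glo, 30 min, room temperature) in CAR-stimulated cells: HepG2-CYP2B6-hCAR double-stable line exposed 24 hr at 37 C to compound in a 15-point series plus 50 nM CITCO.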

For experiment [14] the target is unchanged. In words: qHTS assay to identify small molecule agonists of the constitutive androstane receptor (CAR) signaling pathway (AID 1224839). Further: nearly all actives have a fitted effect of over 15% in size. Further: potency means the concentration at half of the fitted maximal effect.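 On activation: HepG2 cells stably carrying human CAR and a CYP2B6 luciferase reporter.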 A digest of the protocol: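 Stable hCAR/CYP2B6-2.2kb HepG2 line in DMEM with 10% FBS; compounds (15 concentrations) and 0.75 uM PK11195 final, 24 h at 37 C/5% CO2, then ONE-Glo luminescence after 30 min.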
The nature of experiment [15]: qHTS assay to identify small molecule agonists of H2AX (AID 1224845; active means well fitted activation curve with a large enough effect in the signal ratio in the repeat runs, not every such curve was filed as active; the % refers to the signal ratio). A digest of the protocol: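 Wild-type CHO-K1 cells plated overnight, then exposed 3 hr at 37C to compounds at 15 concentrations (0.76% DMSO). Lysed, then HTRF anti-pH2AX(S139)-cryptate/anti-H2AX-d2 detection after 24 hr at room temperature; emissions 665 and 620 nm.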
Experiment [16] can be described thus: qHTS assay to identify small molecule agonists of H2AX - cell viability counter screen (AID 1224847; calls by dose curve; further: top concentration of the series differs between compounds; nearly all actives have a fitted effect of over 30% in size). A digest of the protocol:
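Viability of CHO-K1 (wild type) cells after 3 hr compound exposure was measured by CellTiter-Glo luminescence.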

The nature of experiment [17]: qHTS assay to identify small molecule antagonists of the estrogen related receptor signaling pathway with the pleiotropic PPARgamma coactivator (PGC) from Tox21 10K library (AID 1224841; call rule not given here). A digest of the protocol:
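Luminescence (One-Glo, 30 min at room temperature) after 18 h compound treatment at 37 C of PGC/ERR reporter cells plated at 2,000 cells/well and settled 6 h beforehand.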

Experiment [18] in a line: qHTS assay to identify small molecule agonists of the estrogen related receptor signaling pathway with the pleiotropic PPARgamma coactivator (PGC) from Tox21 10K library (AID 1224842). Further: nearly all actives have a fitted effect of over 15% in size. A digest of the protocol:
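PGC/ERR reporter cells (NTP line) were seeded 2,000 per well, rested 6 h at 37 C/5% CO2, then pin-dosed with compounds in DMSO for 18 h at 37 C; luciferase read by One-Glo luminescence after 30 min at room temperature.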

Experiment [19] can be described thus: qHTS assay to identify small molecule antagonists of the estrogen related receptor (ERR) signaling pathway from Tox21 library (AID 1224848). Further: nearly all actives have a fitted effect of over 50% in size. A digest of the protocol:
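First, 2,000 ERR cells per well were plated and held 6 h at 37 C/5% CO2. Next, compounds in DMSO were pinned in and left 18 h at 37 C. Finally, ONE-Glo was added and luminescence read after 30 min at room temperature.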

Experiment [20] is described as follows: qHTS assay to identify small molecule agonists of the estrogen related receptor (ERR) signaling pathway from Tox21 library (AID 1224849; calls by dose curve; further: nearly all actives have a fitted effect of over 15% in size). To be noted: ERR reporter cell line, ONE-Glo luciferase, 18 h; at 92.4 µM (top of the series) unless noted. A digest of the protocol:
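Luminescent agonist read-out (One-Glo, 30-minute room-temperature incubation) following 18-hour compound treatment at 37 C of the ERR cell line, which had been plated 6 hours before dosing.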

Values without a mark were called inactive. Records with an inconclusive call do not appear. Activity calls are given as the source filed them. Unless noted, the call rests on the fitted dose curve; in most records, active means well fitted curve in the direction sought with a large enough effect in the repeat runs; inconclusive means weak or mixed curves; inactive means no such curve, though single readings can be large; an effect the other way counts as inactive or inconclusive.
On the % scale 0 is the no-effect control and ±100 the full control effect.

Sequence of Thyrotropin receptor (Homo sapiens) (P16473 whole entry, looked up): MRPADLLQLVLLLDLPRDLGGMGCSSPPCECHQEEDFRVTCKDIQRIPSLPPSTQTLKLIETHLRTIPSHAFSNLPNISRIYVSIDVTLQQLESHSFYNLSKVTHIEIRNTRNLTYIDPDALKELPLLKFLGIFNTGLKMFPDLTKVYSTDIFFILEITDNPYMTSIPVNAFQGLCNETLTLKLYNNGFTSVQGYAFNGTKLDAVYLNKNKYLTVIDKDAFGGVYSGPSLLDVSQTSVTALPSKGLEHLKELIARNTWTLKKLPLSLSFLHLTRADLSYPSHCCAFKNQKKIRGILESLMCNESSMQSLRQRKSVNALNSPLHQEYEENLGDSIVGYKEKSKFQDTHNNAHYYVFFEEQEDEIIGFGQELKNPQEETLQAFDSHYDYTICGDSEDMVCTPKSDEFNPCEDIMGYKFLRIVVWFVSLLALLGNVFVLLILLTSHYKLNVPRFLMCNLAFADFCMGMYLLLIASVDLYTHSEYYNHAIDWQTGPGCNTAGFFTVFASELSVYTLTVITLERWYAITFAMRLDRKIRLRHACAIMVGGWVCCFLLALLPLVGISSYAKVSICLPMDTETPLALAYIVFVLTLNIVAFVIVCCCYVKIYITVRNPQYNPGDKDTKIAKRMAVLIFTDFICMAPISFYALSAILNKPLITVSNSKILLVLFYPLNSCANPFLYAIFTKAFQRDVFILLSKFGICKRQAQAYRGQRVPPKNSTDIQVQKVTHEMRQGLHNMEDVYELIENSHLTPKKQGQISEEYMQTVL
Sequence of Luciferin 4-monooxygenase (Photinus pyralis) (P08659 whole entry, looked up): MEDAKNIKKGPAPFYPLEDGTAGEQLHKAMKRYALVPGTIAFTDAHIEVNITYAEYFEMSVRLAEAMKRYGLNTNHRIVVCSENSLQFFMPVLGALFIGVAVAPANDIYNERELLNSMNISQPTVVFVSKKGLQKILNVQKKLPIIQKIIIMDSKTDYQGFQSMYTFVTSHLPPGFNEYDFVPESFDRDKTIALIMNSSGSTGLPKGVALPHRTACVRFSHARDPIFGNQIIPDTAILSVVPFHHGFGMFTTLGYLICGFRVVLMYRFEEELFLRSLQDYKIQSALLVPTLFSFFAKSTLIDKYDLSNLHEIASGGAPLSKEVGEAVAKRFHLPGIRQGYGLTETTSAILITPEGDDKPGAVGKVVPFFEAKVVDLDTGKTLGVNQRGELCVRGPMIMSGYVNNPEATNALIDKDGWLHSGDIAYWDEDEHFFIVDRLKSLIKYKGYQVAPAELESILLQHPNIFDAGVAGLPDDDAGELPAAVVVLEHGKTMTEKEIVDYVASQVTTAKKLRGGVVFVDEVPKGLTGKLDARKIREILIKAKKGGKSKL
Sequence of Nuclear receptor subfamily 1 group I member 3 (Homo sapiens) (Q14994 whole entry, looked up): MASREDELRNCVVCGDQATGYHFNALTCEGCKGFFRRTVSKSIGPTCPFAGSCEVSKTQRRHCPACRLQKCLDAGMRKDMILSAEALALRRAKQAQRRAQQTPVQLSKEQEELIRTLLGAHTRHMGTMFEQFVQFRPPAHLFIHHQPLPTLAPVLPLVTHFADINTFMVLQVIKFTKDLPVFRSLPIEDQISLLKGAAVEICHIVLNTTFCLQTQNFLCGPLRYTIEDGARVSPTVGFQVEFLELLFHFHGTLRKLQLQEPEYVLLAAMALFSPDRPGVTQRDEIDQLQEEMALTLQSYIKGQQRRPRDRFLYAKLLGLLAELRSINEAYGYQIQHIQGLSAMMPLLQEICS

For `CCCCOP(=O)(O)OCCCC`, the Potency result in [1], in [2], in experiment [3], in [4], in [5] and in [6] was “inactive” each time. In addition, the Potency result in experiment [8], in experiment [9], in experiment [10], in experiment [11] and in [12] was “inactive” each time. The result in experiment [7] was inactive.

Regarding `CC1(C)CON(Cc2ccccc2Cl)C1=O`, the Potency entry in [1], in experiment [2], in experiment [13], in experiment [4], in [6] and in experiment [15] was “inactive” throughout. Besides, the Potency entry in experiment [16], in experiment [8], in experiment [10], in [11] and in [12] was “inactive” throughout. In experiment [14], the Potency was 48.6 µM (active). The compound was classed as inactive in experiment [7].

For `O=NN1CCN(N=O)CC1`, the Potency result in experiment [1], in [2], in experiment [13], in experiment [14], in [4] and in experiment [17] was “inactive” each time. For the same compound, the Potency entry in [5], in experiment [6], in experiment [16], in experiment [19], in experiment [8] and in [9] was “inactive” in each case. The Potency result in [10], in [11] and in experiment [12] was “inactive” throughout. The compound was called inactive in experiment [18] and in [7]. Also, the activity change, positive = activation in experiment [20] was 3%.

As for `COCC(=O)N(c1c(C)cccc1C)N1CCOC1=O`, the Potency result in [1], in [2], in [13], in [14], in [4] and in [17] was “inactive” in each case. Also, the Potency result in experiment [6], in experiment [15], in experiment [16], in experiment [19], in experiment [8] and in [9] was “inactive” in each case. The Potency entry in experiment [10], in experiment [11] and in experiment [12] was “inactive” in each case. The result in experiment [18] and in experiment [7] was inactive. Moreover, in experiment [20], the activity change, positive = activation is 0.713%.

For `COC(C)(C)C`, the Potency result in experiment [1], in experiment [2], in [3], in experiment [4], in [5] and in experiment [6] was “inactive” each time. The Potency entry in [15], in [16], in [8], in experiment [10] and in experiment [11] was “inactive” in each case. The compound was classed as inactive in experiment [7].

Regarding `NC(=S)C(N)=S`, the Potency result in experiment [1], in experiment [2], in [13], in experiment [14], in experiment [4] and in [6] was “inactive” throughout. Moreover, the Potency result in experiment [15], in experiment [16], in experiment [8], in experiment [9], in experiment [10] and in experiment [11] was “inactive” throughout. Further, in experiment [12], the Potency result is “inactive”. Moreover, the compound was called inactive in experiment [18] and in experiment [7]. In addition, the activity change, positive = activation in experiment [20] is -20.6%.

With `OCCBr`, the Potency result in experiment [1], in [2], in experiment [3], in experiment [4], in [6] and in [15] was “inactive” each time. Also, the Potency entry in [16], in experiment [8], in experiment [9], in [10] and in [11] was “inactive” in each case. In addition, the result in experiment [7] was inactive.

With `CCCCOC(=O)c1ccccc1N`, the results for the Potency in experiment [1] and in experiment [12] were 40.1 µM (active) and 49.3 µM (active), respectively. The Potency entry in experiment [2], in experiment [3], in experiment [4], in [6], in experiment [15] and in experiment [8] was “inactive” throughout. Moreover, the Potency result in experiment [9], in experiment [10] and in [11] was “inactive” each time. For the same compound, the compound was called inactive in experiment [7].
